# From PubChem BioAssay AID2825 (Sanford-Burnham Center for Chemical Genomics, 2010)
# Out of some 330,000 compounds screened, about 1,300 (0.39%) were called active. The list comes from a sample in which actives are over-represented; it also holds similar structures and randomly drawn compounds. Unmarked numbers belong to inactive results.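 The calls were made as follows: active = inhibition of 50% or more; inactive = inhibition below 50%.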
# Test: NALP3 inflammasome inhibitors in reconstituted yeast, primary screen, luminescence, uHTS (AID 2825);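 also: plate controls were induced DMSO wells for no effect and uninduced yeast grown without galactose for full effect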
# Details: Yeast reconstituted NLRP3/ASC/caspase-1, beta-gal luminescence, 24 h; at 10 µM; stronger effect = higher value
row,SMILES,inhibition
1,CN(C)CC1CCCCC1=O (stereo not given),16.4%
2,O=C(C1CC(=O)N(C2CCCC2)C1)N1CCC2(CC1)OCCO2 (stereo not given),25.3%
3,O=c1c2ccccc2nc(-c2ccco2)n1-c1ccc(Br)cn1,15.6%
4,Cc1ccc2c(c1)=C/C(=C\c1c(O)[nH]c(=O)[nH]c1=O)C(=O)N=2,8.15%
5,C[N+]1(C)CCOC(O)(c2ccc(-c3ccc(C4(O)C[N+](C)(C)CCO4)cc3)cc2)C1 (stereo not given),5.92%
6,COC(=O)C1=C(c2ccc3ccccc3c2)C[C@@H]2CC[C@H]1N2C(=O)NCCO,-5.73%
7,C[C@]12CC[C@H](O)C[C@H]1CC[C@@H]1C2CC[C@]2(C)[C@@H](C3=CC(=O)OC3)[C@@H](O)C[C@]12O (stereo not given in full),8.26%
8,CN(C)P(=S)(Nc1ccccc1)C(Cl)(Cl)Cl (stereo not given),24.4%
9,Cc1cc(OCc2cc(C(=O)O)oc2C)c2c3c(c(=O)oc2c1)CCCC3,13.3%
10,O=C1/C(=C\c2ccc3c(c2)OCO3)N2CCC1CC2,50.3% (active)
11,COCCNC(=O)CN1C2CCC1CC(O)(c1cccnc1)C2 (stereo not given),21.8%
12,CCN1CCN(c2nc3c(c(=O)[nH]2)CCC3)CC1,9.34%
13,COc1ccc2[nH]c3c(c2c1)CCN[C@H]3C,10%
14,Cc1cc2ccccn2c1C(C[N+](=O)[O-])c1c(F)cccc1Cl (stereo not given),58.8% (active)
15,C[C@]12CC[C@H](O)CC1=C([N+](=O)[O-])CC1C2CC[C@@]2(C)C1CC[C@@H]2O (stereo not given in full),21.9%
16,C/C=C/CC1(CC)C(=O)NC(=S)NC1=O,0.922%
17,C[C@]12CCC3C(CC[C@H]4C[C@@H](O)CC[C@]34C)C1C[C@@H](O)[C@H]2O (stereo not given in full),50.2% (active)
18,c1cc2c(cc1C1OCC3C(c4ccc5c(c4)OCO5)OCC13)OCO2 (stereo not given),16.8%
19,C[C@]12CCC3C(CC[C@H]4C[C@@H](O)CC[C@]34C)C1CC[C@@H]2O (stereo not given in full),63.7% (active)
20,CCCCCCCCCCCCn1ccc(=N)cc1,74.5% (active)
21,COC(=O)C(O)(c1ccc(NC(=O)c2ccco2)c(OC)c1)C(F)(F)F (stereo not given),6.52%
22,c1cc2c(cc1[C@H]1OC[C@H]3[C@@H]1CO[C@@H]3c1ccc3c(c1)OCO3)OCO2,15.5%
23,CC1=C2C(=O)C3C(CC=C4CC(OC5OC(O)C(O)C(O)C5CO)CCC43C)C2CCC12OC1CC(C)CNC1C2C (stereo not given),32.4%
24,CSC1=NP(=S)(SC)N(C)c2nc3n(c21)CCC3 (stereo not given),14.6%
25,O=c1c2ccccc2nc(-c2ccccc2)n1-c1ccccn1,-1.57%
26,N=c1ccccn1Cc1ccccc1,1.04%
27,NCCc1ccc(S(=O)(=O)F)cc1,13.1%
28,Cc1ccc(-c2nc3ccccc3c(=O)n2-c2ccc(Br)cn2)cc1,54.6% (active)
29,CNC(=S)N/N=C1\C2CN3CCN(C2)CC1(c1ccccc1)C3,2.33%
30,Cc1nc2nc(C)c(CCC(=O)N3CCC4(CC3)OCCO4)c(C)n2n1,11.1%
